Results filed as inconclusive are left out. A call without a number means that no potency is given here. Calls of active or inactive are those of the source. The call rests on the fitted dose curve; in most records, active means well fitted cell-killing curve with a large enough effect in the repeat runs; inconclusive means weak or mixed curves, or effect the other way; inactive means flat fitted curve, though single readings scatter.
What was measured:
[1] = cAMP Responsive Elements (CRE) small molecule antagonists, cell-based qHTS assay: qHTS cell viability counter screen (AID 2060913); further: nearly all actives have a fitted effect of over 40% in size
Procedure, shortened: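 CRE-bla HEK293T cells (2,000/well, 18 h) given compound plus NKH477 0.25 uM final for 3 h at 37C; viability counter-screen by CellTiter-Glo luminescence in same wells after 30 min.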

[2] = cAMP Responsive Elements (CRE) small molecule agonists, cell-based qHTS assay: qHTS cell viability counter screen (AID 2060914);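 further: viability read after 3 h of compound exposure; nearly all actives have a fitted effect of over 50% in size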
Procedure, shortened: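 Cells are seeded and incubated 18 h, treated with compounds in DMSO for 3 h, read for the bla reporter, then given CellTiter-Glo; luminescence is measured after 30 min at room temperature.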

SMILES | Potency [1] | Potency [2]
CN(C)c1ccc2nc3ccc(=[N+](C)C)cc-3sc2c1 | inactive | inactive
C=C(C)C(=O)OCCN(CC)CC | inactive | inactive
C=CCCCCCCCCO | inactive | inactive
CO[Si](CCCOCC1CO1)(OC)OC (centres undefined) | inactive | inactive
Nc1ccc(NCCO)c([N+](=O)[O-])c1 | inactive | inactive
CC1=C(C)C(=O)C(C(CCCCCC(=O)O)c2ccccc2)=C(C)C1=O (centres undefined) | inactive | inactive
CN(C)C(=O)Oc1ccc[n+](C)c1 | inactive | inactive
C1=CCC2CC=CC2C1 (centres undefined) | inactive | inactive
CC1(C)[C@@H]2CC[C@@]1(C)[C@H](O)C2 | inactive | inactive
COc1ccc(-n2nc(CCC(=O)N(C)O)cc2-c2ccc(Cl)cc2)cc1 | inactive | inactive
O=C(O)c1cc(C(=O)O)c(C(=O)O)cc1C(=O)O | inactive | inactive
C[C@H]1COc2c(C3(N)CC3)c(F)cc3c(=O)c(C(=O)O)cn1c23 | inactive | inactive
CN(C)CC/C=C1\c2ccccc2Sc2ccc(Cl)cc21 | inactive | inactive
Clc1ccc2nsnc2c1NC1=NCCN1 | inactive | inactive
Cc1ccc(S(=O)(=O)NC(=O)NC2CCCCC2)cc1 | inactive | 
NCCCC[C@H](N[C@@H](CCc1ccccc1)C(=O)O)C(=O)N1CCC[C@H]1C(=O)O | inactive | inactive
OCC(O)CS (centres undefined) | inactive | inactive
O=C(CCCN1CCC(O)(c2ccc(Cl)cc2)CC1)c1ccc(F)cc1 | inactive | 
Cc1ccc(O)c(N)c1 | inactive | inactive
Cc1ccc(C(=O)O)cc1 | inactive | inactive

SMILES | Potency [1] | Potency [2]
CC(C)(C)c1cccc(O)c1 | inactive | inactive
O=C1[C@H](CC[C@H](O)c2ccc(F)cc2)[C@@H](c2ccc(O)cc2)N1c1ccc(F)cc1 | inactive | inactive
CN1C[C@H]2c3ccccc3Oc3ccc(Cl)cc3[C@@H]2C1 | inactive | inactive
CC(C)=CC1CC(C)CCO1 (centres undefined) | inactive | inactive
CN(C)CCOC(=O)C(c1ccccc1)C1(O)CCCC1 (centres undefined) | inactive | inactive
CCCCCCCC(C)=O | inactive | inactive
NS(=O)(=O)c1cc(C2(O)NC(=O)c3ccccc32)ccc1Cl (centres undefined) | inactive | inactive
C=CCSCC1Nc2cc(Cl)c(S(N)(=O)=O)cc2S(=O)(=O)N1 (centres undefined) | inactive | inactive
Cc1oc(-c2ccccc2)nc1CCOc1cccc2c1ccn2CCC(=O)O | inactive | inactive
CCc1nccnc1C | inactive | inactive
CCCCOC(=O)[C@H](C)O | inactive | inactive
O=C(/C=C/C=C/c1ccc2c(c1)OCO2)N1CCCCC1 | inactive | inactive
CCCCCCCCCCCCCCBr | inactive | inactive
CCC(C)(C)C1CCCCC1OC(C)=O (centres undefined) | inactive | inactive
C[C@@H](CN(C)C)CN1c2ccccc2Sc2ccccc21 | inactive | inactive
CCCCN=C(N)N=C(N)N | inactive | inactive
C=C(C)C(=O)OCCN(C)C | inactive | inactive
NCc1ccccc1Sc1ccccc1CO | inactive | inactive
CCCOC(OCCC)OCCC | inactive | inactive
CCCNC(C)C(=O)Nc1c(C)csc1C(=O)OC (centres undefined) | inactive | inactive

SMILES | Potency [1] | Potency [2]
CC(=O)Nc1ccccc1C | inactive | inactive
Cc1ccc(C=O)cc1C | inactive | inactive
CCCCCCCCCCCCN1CCCCCC1=O | inactive | inactive
O=C(O)CCC(=O)C(=O)O | inactive | inactive
CC(C)(C)S | inactive | inactive
Cc1nc2c([nH]1)c(=O)n(C)c(=O)n2Cc1ccco1 | inactive | inactive
CCCCOC(=O)CC(CC(=O)OCCCC)(OC(C)=O)C(=O)OCCCC | inactive | inactive
CCCCCCCCCCCCCOP(=O)(O)O | inactive | inactive
CCCc1ccccc1O | inactive | inactive
CCCC(=O)OC(C)(C)Cc1ccccc1 | inactive | inactive
CC(=O)N(CC(=O)N(C)C)c1ccccc1 | inactive | inactive
CCCCCCCCCCCCCCCCC(=O)O | inactive | inactive
COC(=O)CS | inactive | inactive
O=[N+]([O-])c1ccc2c(c1)Cc1ccccc1-2 | inactive | inactive
C=CC(C)(C)O | inactive | inactive
Oc1ccc(Oc2ccccc2)cc1 | inactive | inactive
c1ccc2cc(Nc3ccc(Nc4ccc5ccccc5c4)cc3)ccc2c1 | inactive | inactive
COc1ccc(/C=N/NC(=O)c2ccncc2)cc1OC | inactive | inactive

From PubChem BioAssay (Tox21)
